Experimental data: PubChem BioAssay (EPA / NIEHS)
Records with an inconclusive call do not appear. The source made the active and inactive calls. How the source made its calls, unless noted: active means hit-call score of the fitted dose curve at least 0.9, where 1 is the maximum; inactive means score below 0.9.

Experiments:
[1] = target: guinea pig Leukotriene D4 Receptor (LTD4), CYSLTR1 (gene 100135514) (UniProt Q2NNR5); test: NVS_GPCR_gLTD4: NovaScreen (NVS) G Protein-Coupled Receptor Assay for guinea pig Leukotriene D4 Receptor (LTD4) (AID 2283248; active means hit-call score of the fitted dose curve at least 0.9, where 1 is the maximum)
Chain of guinea pig Leukotriene D4 Receptor (LTD4), CYSLTR1 (gene 100135514) (Q2NNR5 whole entry, looked up): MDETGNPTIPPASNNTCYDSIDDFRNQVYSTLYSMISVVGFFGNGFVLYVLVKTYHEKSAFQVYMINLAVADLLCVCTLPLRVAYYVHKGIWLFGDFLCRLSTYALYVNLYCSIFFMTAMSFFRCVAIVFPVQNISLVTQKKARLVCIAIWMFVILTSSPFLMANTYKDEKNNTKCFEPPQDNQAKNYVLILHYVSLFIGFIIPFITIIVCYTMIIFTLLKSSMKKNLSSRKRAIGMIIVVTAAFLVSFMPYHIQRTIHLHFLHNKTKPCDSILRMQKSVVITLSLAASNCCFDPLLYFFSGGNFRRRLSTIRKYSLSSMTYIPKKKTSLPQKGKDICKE
In short: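 Guinea pig lung membrane preparation; bound radioligand measured by filter scintillation after 1 h, loss of signal versus DMSO marking displacement. Compounds tested at 25 uM in duplicate, hits retested to max 50 uM.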

[2] = CCTE_Shafer_MEA_dev_spike_duration_mean: CCTE's Neural Network Formation Assay for Mean Spike Duration, Shafer Lab (AID 2284051);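 further: mean network spike duration pooled as area under curve over DIV 5 to 12 recordings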
In short: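 Rat cortical primary cultures, 48-well MEA (16 electrodes/well); compound from plating, renewed DIV 5, 9. Network spike duration (AxIS adaptive detector) recorded DIV 5/7/9/12, combined as trapezoidal AUC; loss direction vs DMSO.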

[3] = CCTE_Shafer_MEA_dev_network_spike_duration_std: CCTE's Neural Network Formation Assay for Standard Deviation of Network Spike Duration, Shafer Lab (AID 2284052);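 further: area under curve of spike duration SD across recording days 5 to 12; hits are decreases in network spike duration SD versus DMSO vehicle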
In short: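 Rat cortical cultures, 1.5 x 10^5 cells/well, exposed continuously from plating to DIV 12 with media/compound renewal at DIV 5, 9. Spontaneous activity recorded DIV 5/7/9/12, AxIS adaptive spike detector; AUC across days; negative direction vs DMSO.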

[4] = CCTE_Shafer_MEA_dev_per_network_spike_spike_number_mean: CCTE's Neural Network Formation Assay for Mean Number of Spikes in a Network Spike, Shafer Lab (AID 2284053)
In short: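 Rat cortical primary cultures on 48-well MEA; compound from day 0, re-dosed with full media change DIV 5, 9. Recorded DIV 5, 7, 9, 12; spikes in 0.05 s window at network-spike peak ÷ total network spikes; AUC; loss vs DMSO.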

[5] = CCTE_Shafer_MEA_dev_per_network_spike_spike_percent: CCTE's Neural Network Formation Assay for Percent of Spikes in a Network Spike, Shafer Lab (AID 2284054)
In short: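 Metric: fraction of spikes falling in a 0.05 s window at network-spike peaks. Recordings were made on days 5, 7, 9 and 12 and collapsed by trapezoidal AUC. Cultures were rat cortical neurons on MEA plates, dosed continuously from plating, re-dosed at media changes.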

[6] = CCTE_Shafer_MEA_dev_LDH: CCTE's Lactate Dehydrogenase Assay for Cytotoxicity in the Neural Network Formation Assay, Shafer Lab (AID 2284068; active means hit-call score of the fitted dose curve at least 0.9, where 1 is the maximum;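 further: exposure for twelve days from plating with re-dosing on DIV 5 and 9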)
In short: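 Rat cortical primary neurons, MEA culture; dosing day 0–12, full medium plus compound exchange DIV 5, 9. Read-out: LDH enzyme activity, spectrophotometric. DMSO = negative control/baseline; signal loss → cytotoxicity.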

[7] = CCTE_Shafer_MEA_dev_mutual_information_norm: CCTE's Neural Network Formation Assay for Mutual Information Normalization, Shafer Lab (AID 2284091)
In short: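 Shared information across electrodes, tracked on days 5, 7, 9 and 12 of network development and collapsed as trapezoidal area under the curve. Rat cortical cultures were treated continuously from plating, with treatment renewed at feeds on DIV 5 and 9; DMSO baseline, negative-direction fit.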

[8] = CCTE_Shafer_MEA_dev_correlation_coefficient_mean: CCTE's Neural Network Formation Assay for Mean Correlation Coefficient, Shafer Lab (AID 2284093)
In short: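 Rat cortical cultures, 1.5 x 10^5 cells/well, dosed from day 0 for 12 days. Spontaneous spikes recorded DIV 5/7/9/12; electrode-pair correlation coefficients averaged, AUC taken. Fit in loss direction vs DMSO.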

[9] = CCTE_Mundy_HCI_Cortical_Synap_Neur_Matur_NeuriteSpotCountPerNeuriteLength: CCTE's Synaptogenesis and Neurite Maturation Assay in rat cortical cells for Neurite Spot Count per Neurite Length, Mundy Lab (AID 2284210)
In short: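 Synaptophysin spots per unit neurite length, measured by automated imaging of MAP2/synaptophysin/Hoechst-stained neurons. Cultures from rat cortex received chemical at DIV 7 with media change through DIV 12; glial growth arrested by AraC at DIV 5; DMSO baseline.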

[10] = CCTE_Mundy_HCI_Cortical_Synap_Neur_Matur_BPCount: CCTE's Synaptogenesis and Neurite Maturation Assay in rat cortical cells for Branch Point Count, Mundy Lab (AID 2284211)
In short: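 In this multiplexed morphology assay, cortical cells from rat receive chemicals at DIV 7 and are fixed at DIV 12, then immunostained and imaged; branch points are counted, with DMSO as baseline.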

[11] = CCTE_Mundy_HCI_Cortical_NOG_NeuriteCount: CCTE's Neurite Outgrowth Assay in rat cortical cells for Neurite Count, Mundy Lab (AID 2284212);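 further: cells fixed about two days after chemical exposure began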
In short: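 Rat cortical primary cells; compound added 2 h post-plating, 1/10 dilution of working solution. Anti-betaIII-tubulin/AF488 ICC; ArrayScan neurite count vs DMSO.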

[12] = CCTE_Mundy_HCI_Cortical_NOG_NeuriteLength: CCTE's Neurite Outgrowth Assay in rat cortical cells for Neurite Length, Mundy Lab (AID 2284213)
In short: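 First, rat primary cortical cells were plated and, 2 h later, given test chemical as a 1/10 dilution. Finally, βIII-tubulin immunostaining enabled automated imaging of neurite length.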

[13] = CCTE_Mundy_HCI_Cortical_Synap_Neur_Matur_NeuriteLength: CCTE's Synaptogenesis and Neurite Maturation Assay in rat cortical cells for Neurite Length, Mundy Lab (AID 2284214)
In short: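 Read-out: high-content imaging of MAP2-labelled neurites, with synaptophysin and Hoechst co-stain, in rat cortical cultures fixed at DIV 12. Activity fitted in positive direction relative to DMSO baseline.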

[14] = CCTE_Mundy_HCI_Cortical_Synap_Neur_Matur_NeuriteSpotCountPerNeuron: CCTE's Synaptogenesis and Neurite Maturation Assay in rat cortical cells for Neurite Spot Count per Neuron Count, Mundy Lab (AID 2284215)
In short: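 Rat cortical primary cultures; AraC DIV 5 to arrest glia; dosing + media change DIV 7; fixed DIV 12. Anti-MAP2/anti-synaptophysin, Hoechst nuclei; HCI puncta count per neuron, positive fitting direction vs DMSO.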

[15] = CCTE_Mundy_HCI_Cortical_Synap_Neur_Matur_NeuriteCount: CCTE's Synaptogenesis and Neurite Maturation Assay in rat cortical cells for Neurite Count, Mundy Lab (AID 2284222);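 further: exposure from day 7 to day 12 in vitro with readout at day 12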
In short: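 Primary rat cortical cells were plated, treated with AraC at DIV 5, then exposed to chemicals from DIV 7 through DIV 12. After fixation and immunostaining for MAP2 and synaptophysin, imaging quantified neurites, with DMSO as the negative control.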

[16] = CCTE_Mundy_HCI_Cortical_Synap_Neur_Matur_CellBodySpotCount: CCTE's Synaptogenesis and Neurite Maturation Assay in rat cortical cells for Cell Body Spot Count, Mundy Lab (AID 2284223)
In short: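 Rat cortical neurons; AraC @ DIV 5; dose + media change DIV 7; fix DIV 12; anti-MAP2/anti-synaptophysin IF, Hoechst; HCI count of soma synaptophysin puncta/neuron; DMSO = negative control.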

[17] = CCTE_Mundy_HCI_Cortical_NOG_BPCount: CCTE's Neurite Outgrowth Assay in rat cortical cells for Branch Point Count, Mundy Lab (AID 2284237)
In short: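 Measured 50.33 h after dosing, this morphology endpoint uses rat primary cortical cultures labelled for betaIII-tubulin. Branch points are quantified by high-content imaging, with DMSO as negative control and baseline.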

[18] = CCTE_Mundy_HCI_hNP1_Casp3_7: CCTE's Caspase-Glo 3/7 Assay in human neuroprogenitor cells for Apoptosis, Mundy Lab (AID 2284240)
In short: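 Apoptosis is scored by activated caspase-3/7 luminescence in WA09-derived neural progenitor cells, measured 26.5 h after chemical dosing. Values represent gain of signal relative to DMSO vehicle.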

[19] = CCTE_Mundy_HCI_iCellGluta_NOG_NeuronCount: CCTE's Neurite Outgrowth Assay in iCellGluta cells for Neuron Count, Mundy Lab (AID 2284340; active means hit-call score of the fitted dose curve at least 0.9, where 1 is the maximum;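 further: cells fixed about 48 h after compound addition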)
In short: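 Neuron count read by automated high-content imaging of Hoechst 33342 and betaIII-tubulin/Alexa Fluor-488 labelling in human iPSC glutamatergic neurons. Activity fitted relative to DMSO.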

[20] = CCTE_Mundy_HCI_iCellGluta_NOG_NeuriteCount: CCTE's Neurite Outgrowth Assay in iCellGluta cells for Neurite Count, Mundy Lab (AID 2284342; active means hit-call score of the fitted dose curve at least 0.9, where 1 is the maximum;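 further: chemical exposure about 48 hours starting 2 hours after plating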)

Measured: outcome

CCCCCCCCCCCCCCCCCC[N+](C)(C)C
inactive: [1]

CC1(C)S[C@@H]2[C@H](NC(=O)[C@H](N)c3ccccc3)C(=O)N2[C@H]1C(=O)O
inactive: [2] | [3] | [4] | [5] | [6] | [7] | [8] | [9] | [10] | [11] | [12] | [13] | [14] | [15] | [16] | [17] | [18] | [19] | [20]

NC(N)=Nc1nc(CSCCC(N)=NS(N)(=O)=O)cs1
inactive: [2] | [3] | [4] | [5] | [6] | [7] | [8] | [9] | [10] | [11] | [12] | [13] | [14] | [15] | [16] | [17] | [18] | [19] | [20]
